Reference: the supplement of paper PMC13380429

System: Vero E6 infected with SARS-CoV-2
Assay: inhibition of SARS-CoV-2 cytopathic effect; higher = more antiviral protection, active = above 15
Conditions: 48 h

Measured: inhibition of SARS-CoV-2 cytopathic effect

O=C(Oc1ccccc1C(=O)O)c1ccccc1O [sasapyrine]
inactive: 1 nM -6.73% | 8.33 nM -8.94% | 100 nM -2.49% | 833.33 nM -6.28% | 10000 nM -11.8%

CCOC(=O)CNC(=O)[C@@H]1CCCN1C(=O)Cc1ccccc1
inactive: 1 nM 0.67% | 8.33 nM -0.95% | 100 nM 3.29% | 833.33 nM 2.08% | 10000 nM 1.46%

CC(C)CC(=O)Nc1n[nH]c2c1CN(C(=O)C1CCN(C)CC1)C2(C)C
inactive: 1 nM 0.53% | 8.33 nM -0.22% | 100 nM 0.24% | 833.33 nM 0.59% | 10000 nM 1.78%

CN1CCC(NC(=O)c2cc(-c3c(O)cc(O)cc3Oc3ccc([N+](=O)[O-])cc3)on2)CC1
inactive: 1 nM 0.32% | 8.33 nM 0.21% | 100 nM 3.95% | 833.33 nM -1.5% | 10000 nM -5.98%

O=C(C[C@H]1CC(c2ccc(F)cc2F)=NO1)N1CCOCC1 (racemic)
inactive: 1 nM -1.54% | 8.33 nM 0.9% | 100 nM 2.24% | 833.33 nM 0.99% | 10000 nM 1.2%

O.O=[Si]=O.O=[Si]=O.O=[Si]=O.O=[Si]=O.[O]=[Mg].[O]=[Mg].[O]=[Mg]
inactive: 1 nM -4.07% | 8.33 nM 0.07% | 100 nM -1.66% | 833.33 nM 5.91% | 10000 nM 8.79%

c1ccc2cc(C3=NCCN3)ncc2c1
inactive: 1 nM 1.6% | 8.33 nM 1.22% | 100 nM 2.06% | 833.33 nM -0.28% | 10000 nM 1.35%

CC(N)CCCC(C)(C)O (stereo not given) [heptaminol]
inactive: 1 nM 0.22% | 8.33 nM 3.55% | 100 nM 2.95% | 833.33 nM -3.4% | 10000 nM 0.76%

CC(C)(Cc1c[nH]c2ccc(Cl)cc12)NCCOc1ccccc1OCC1CC1
inactive: 1 nM 0.45% | 8.33 nM -0.91% | 100 nM 0.78% | 833.33 nM -2.24% | 10000 nM -19.4%

N#Cc1cnc2cnc(NCc3cccnc3)cc2c1Nc1ccc(F)c(Cl)c1
inactive: 1 nM 0.87% | 8.33 nM 1.05% | 100 nM 2.35% | 833.33 nM -1.3% | 10000 nM -8.45%

O=C(NCC(=O)N1CC[C@H](N[C@H]2CC[C@@](O)(c3ccc(-c4ncccn4)cn3)CC2)C1)c1cccc(C(F)(F)F)c1
inactive: 1 nM -4.52% | 8.33 nM -2.69% | 100 nM 1.06% | 833.33 nM -0.75% | 10000 nM -0.61%

Cn1cnc2c1c(=O)[nH]c(=O)n2C [theobromine]
inactive: 1 nM -1.8% | 8.33 nM 1.86% | 100 nM 1.32% | 833.33 nM 1.3% | 10000 nM -1.36%

CC(=O)OC[C@H]1O[C@@H](n2ccc(=O)[nH]c2=O)[C@H](OC(C)=O)[C@@H]1OC(C)=O [uridine-triacetate]
inactive: 1 nM -1.68% | 8.33 nM 0.37% | 100 nM 0.84% | 833.33 nM -3.59% | 10000 nM -0.59%

Cn1nnnc1SCC1=C(C(=O)O)N2C(=O)[C@@H](NC(=O)[C@H](OC=O)c3ccccc3)[C@H]2SC1 [cefamandole-nafate]
inactive: 1 nM -1.93% | 8.33 nM -0.03% | 100 nM -2.69% | 833.33 nM -3.24% | 10000 nM -0.65%

COc1cccc(CN(C(=O)CC(C)(C)C)[C@H]2C[C@@H](C(=O)N3CCNCC3)N(Cc3ccc4c(c3)OCO4)C2)c1
inactive: 1 nM 7.37% | 8.33 nM 2.78% | 100 nM 5.86% | 833.33 nM -0.43% | 10000 nM -2.99%

CCC1(C)CC(=O)NC1=O (stereo not given) [ethosuximide]
inactive: 1 nM -0.56% | 8.33 nM 1.45% | 100 nM 1.18% | 833.33 nM 1.39% | 10000 nM -4.8%

O=C1NC(=O)/C(=C/c2cccc(C(F)(F)F)c2)S1
inactive: 1 nM 0.25% | 8.33 nM 2.25% | 100 nM 1.98% | 833.33 nM -0.59% | 10000 nM -1.22%

Cc1nc2c(c(=O)[nH]1)CSCC2
inactive: 1 nM 1.12% | 8.33 nM -1.82% | 100 nM 0.46% | 833.33 nM 0.11% | 10000 nM 4.1%

CCN[C@@H](C)Cc1cccc(C(F)(F)F)c1 [dexfenfluramine]
inactive: 1 nM 1.76% | 8.33 nM -0.09% | 100 nM 2.9% | 833.33 nM -3.54% | 10000 nM 0.8%
